Sampled rows, rich in hits. Any-hit rate of the full collection: about 2.2%.
Arbovirus anti = blocks arbovirus infection; 200,000 tested, 0.37% active; inhibition, % at 10 µM; arbovirus infection cell-based antiviral screen; in the data active = inhibition above about 30%
DTT redox prof = compounds producing H2O2 with reducing agent – biochemical, NIH compound library profiling, artefact control for MLSCN library redox annotation, primary screen | activation, % at 10 µM | 200,000 tested, 0.03% active | DTT-dependent redox cycling H2O2, phenol red/HRP absorbance; 100% = 100 µM peroxide control, 0% = buffer | AID 878;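 active = activation of at least 50% relative to the plate's high and low controls in the primary single-dose screen; inactive = activation below 50%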;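 also: compound incubated with DTT at 0.8 mM final as the reducing agent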
Ins promoter up = MIN6 insulin promoter up-regulation | MIN6 insulin promoter-GFP reporter, high-content imaging; hits give high values | z-score at 5 µM | 190,000 tested, 0.3% active;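 active = z-score above 3 at 5 µM with at least 500 cells counted in the well; inconclusive = wells under 500 cells, flagged as cytotoxic or low count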
p47phox inh = p47phox (human) inhibition. inhibition, % at 24.7 µM. 220,000 tested, 0.53% active. p47phox/p22phox peptide binding, fluorescence polarization, 2 h. P14598;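 active = inhibition above about 30%, limit read from the data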;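 also: 0% = p47phox with labelled peptide and 100% = labelled peptide alone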
Target sequence (P14598 whole entry, looked up): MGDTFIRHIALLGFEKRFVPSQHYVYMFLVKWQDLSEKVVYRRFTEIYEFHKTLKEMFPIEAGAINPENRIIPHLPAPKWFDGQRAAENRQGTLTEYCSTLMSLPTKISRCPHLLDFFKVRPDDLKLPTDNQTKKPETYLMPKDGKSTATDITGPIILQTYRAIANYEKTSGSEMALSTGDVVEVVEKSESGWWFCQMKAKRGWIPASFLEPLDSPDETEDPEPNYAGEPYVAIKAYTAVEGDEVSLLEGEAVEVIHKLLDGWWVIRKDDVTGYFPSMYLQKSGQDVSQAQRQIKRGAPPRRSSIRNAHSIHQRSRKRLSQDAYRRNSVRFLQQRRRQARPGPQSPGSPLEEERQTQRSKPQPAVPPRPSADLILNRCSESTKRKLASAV
Autophagy mod = modulators of autophagy. 190,000 tested, 0.98% active. calls only at 10 µM (by protocol). AID 463193. MEF GFP-LC3 puncta imaging; test concentration mostly 10 µM;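 active = percentage of spot-positive cells more than 3 SD above its plate mean, without a fluorescence outlier flag or 80% toxicity; inconclusive = no clear call, values can overlap the other calls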;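 also: spot-positive cell cutoff set from DMSO-treated cells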
Efa HMGR inh = blocks class II HMG-CoA reductase of Enterococcus faecalis; purified E. faecalis HMGR, NADPH absorbance 340 nm kinetic; inhibition, % at 10 µM; 190,000 tested, 0.41% active; AID 1066;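 active = inhibition above a set limit, the median over all tested compounds plus 3 SD, cut at about 9.5% in these data; inconclusive = no clear call, values can overlap the other calls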;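 also: enzyme runs in reverse so mevalonate oxidation gives rising NADPH absorbance; 0% = complete reaction with DMSO and 100% = background rate lacking mevalonate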
The depositor's hits bear a star; i = inactive; ? = inconclusive; / = no result given; + = active, no number.

SMILES	Arbovirus anti	DTT redox prof	Ins promoter up	p47phox inh	Autophagy mod	Efa HMGR inh
COCCCC1CCN(Cc2cn[nH]c2-c2cc(OC)c(OC)c(OC)c2)CC1	4	-4	-0.34	-2	i	0
CSc1nc2ccccc2cc1/C=C(\C#N)c1ccc(Cl)c(Cl)c1	14	4	-0.14	-16	+	-2
O=C(O)CC1NCCc2ccccc21 (centres undefined)	/	/	/	-1	/	/
CN(C)c1ccc(/C=C(\C#N)C(=O)Nc2nc3c(s2)CCN(Cc2ccccc2)C3)cc1	-19	3	/	-143	i	2
Cc1ccc(NC(=O)Cc2ccc(-n3cccc3)cc2)c(C)c1	-2	0	0.04	-29	i	-4
Cc1ccc(-n2nc3c(c2NC(=O)c2ccc(S(=O)(=O)N4CCOCC4)cc2)CSC3)c(C)c1	7	-1	0.38	-10	i	-1
COc1ccc(-c2ncncc2-c2csc(C)n2)c(O)c1	3	3	0.24	-21	+	-2
Cc1nn(-c2cccc(Cl)c2)c2nc(-c3ccco3)cc(C(=O)O)c12	19	0	/	-10	i	-3
CCN1/C(=C/C=C/c2oc3ccc(-c4ccccc4)cc3[n+]2CC)Oc2ccc(-c3ccccc3)cc21	-28	2	?	-236	/	-3
CC(C)NC(=O)c1sc2nc(-c3cccs3)cc(-c3cccs3)c2c1N	3	1	0.46	-18	+	-6
CC1CC(C)(C)N(C(=O)CN2C(=O)c3ccccc3C2=O)c2ccccc21 (centres undefined)	4	-1	/	8	+	-5
O=C1c2cccc3c(N4CCCCC4)ccc(c23)C(=O)N1c1cccc(O)c1	9	0	/	-158	i	-2
COc1cccc(CC2(CO)CCCN(Cc3ccc(CN4CCCCC4)s3)C2)c1 (centres undefined)	14	-1	-0.4	-12	i	-5
Nc1ccc(O)c2c1C(=O)c1ccccc1C2=O	10	2	/	54*	i	-10
CCOC(=O)c1oc2ccc(CNCCO)c(Cl)c2c1C	-2	0	-0.85	1	i	10*
CC(C)C(NC(=O)c1cccnc1)C(=O)O (centres undefined)	3	0	/	10	i	0
O=C(NCc1ccc(F)cc1)c1c2c(nc3ccccc13)CCN(Cc1ccccc1)C2	3	1	0.53	-6	i	3
COc1ccccc1NC(=O)COC(=O)C1CC2C=CC1C2 (centres undefined)	23	0	3*	-8	i	-2
CCOc1ccc(-n2c(C)cc(/C=C3/C(=N)N4C(=NC3=O)SN=C4S(C)(=O)=O)c2C)cc1	42*	0	-0.11	-53	i	-7
Cc1c(Cc2ccccc2)sc(NC(=O)/C=C/c2cccc3ccccc23)c1C(N)=O	-9	5	-0.39	-32	+	-3
CC1CCCC(NC(=O)CN(C)S(=O)(=O)c2cnc[nH]2)C1C (centres undefined)	-2	-1	0.31	0	i	14*
CC(=O)c1sc2nc(-c3cccs3)ccc2c1N	0	1	0.14	-14	i	-1
COc1ccc(NC(=O)CC2C(=O)N(Cc3ccccc3)C(=S)N2CCN2CCOCC2)cc1 (centres undefined)	0	0	0.32	-12	i	11*
CC1=CC(=C2C(=O)c3ccccc3C2=O)C=C(C)O1	-4	-4	0.57	69*	i	-1
O=C(N/N=C/c1c(Nc2cccc(C(F)(F)F)c2)nc2ccccn2c1=O)c1ccccc1	1	-4	/	-44	+	-7
SMILES	Arbovirus anti	DTT redox prof	Ins promoter up	p47phox inh	Autophagy mod	Efa HMGR inh
O=C(CCNc1ccc(F)cc1)c1cc2ccccc2o1	-2	0	-0.12	62*	i	-4
Cc1ccc(S(=O)(=O)CCCS(=O)(=O)c2ccc(C)cc2)cc1	1	4	0.1	4	i	11*
Cc1ccc(NS(=O)(=O)c2ccccc2Cl)c2c1CC(C)(C)O2	-3	1	-0.25	-21	i	4
COc1cccc(C2CC(c3ccc(Cl)cc3Cl)Nc3nc(N)nn32)c1 (centres undefined)	41*	0	-0.29	-9	i	2
COc1ccc(N2CCN(CCCNC(=O)CN3CCN(Cc4ccccc4C)C3=O)CC2)cc1	-9	1	0.03	5	+	-2
O=C(N/N=C/c1sc(N2CCOCC2)nc1-c1ccccc1)c1ccccc1Cl	-4	0	1.1	-13	i	1
O=C1/C(=N\S(=O)(=O)c2cccs2)C([n+]2cccc(Cc3ccccc3)c2)=C([O-])c2ccccc21	/	/	6.8*	-190	/	/
CCN1CC=C2C(C1)C(c1ccc(Cl)s1)C(C#N)=C(N)C2(C#N)C#N (centres undefined)	9	2	/	0	+	-5
CCOc1cc(/C=C2/SC(=Nc3ccccc3)N(Cc3cccnc3)C2=O)ccc1OCC#N	-15	-3	-1	-6	i	-2
COc1cc(/C=N\Nc2ccc([N+](=O)[O-])cc2)ccc1OCC(=O)Nc1ccc(C)c(C)c1	-12	6	/	-101	+	4
Cc1cccc(Nc2nnc(SCC(=O)NC(=O)Nc3ccc4c(c3)OCCO4)s2)c1	-23	0	0.25	3	i	-7
CCCC(=O)Oc1ccccc1C1SCc2cc(C)c(C)cc2CS1	32*	-3	1	-9	i	-1
Cc1noc(/C=C/c2ccc(-c3ccccc3Cl)o2)c1[N+](=O)[O-]	3	0	/	24	+	-3
COc1cccc(NC(=S)N(CCCN2CCCC2)Cc2cccn2Cc2ccc(Cl)cc2)c1	-31	0	-1.6	-10	i	-7
Brc1ccc(C2=Nn3c(Cn4nnc5ccccc54)nnc3SC2)cc1	/	/	0.88	1	/	/
Cc1ccc(CNC(=O)c2ccc(CN3CCOCC3)cc2)cc1	-5	-2	-0.12	37*	i	11*
CC(=O)Nc1ccc(NC(=O)CSc2nnc(-c3ccco3)o2)cc1	13	0	0.34	-5	+	-3
O=C(COC(=O)c1ccccc1Br)NCCC1=CCCCC1	3	0	0.69	-22	i	-2
O=[N+]([O-])c1ccc(/C=C/C2=NN(c3ccccc3)C(c3ccco3)C2)cc1 (centres undefined)	2	2	0.77	34*	?	1
Cc1nc(N2CCN(C(=O)c3ccc(Cl)cc3)CC2)c(C#N)c2c1COC(C)(C)C2	-7	0	/	7	i	-2
O=C(CSc1cccc[n+]1[O-])Nc1c(Br)cc([N+](=O)[O-])cc1Br	-2	-2	-1.2	-2	i	-1
CN1C(=O)c2ccc(N3CCCC3)cc2C1=O	1	-1	/	-16	i	-3
CCC(C)N=C1Sc2nc3ccc(C)cc3cc2CN1CCOC (centres undefined)	3	0	-0.73	4	i	9.6*
